According to PubChem BioAssay AID1259312 (Keith Lab, Institute of Cancer Science, University of …, 2017):
In all, about 4,500 compounds went through this assay and about 200 (4.4%) were called active.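 How the source made its calls: active means cell survival measured by absorbance rises more than 2.5-fold over infected cells without compound; inactive means the rest.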 Only a selection was taken, and actives are over-represented in it overall.

Assay: survival after telomere uncapping, modulators, primary screen, cell-based (AID 1259312);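 further: virus expresses mutant telomerase RNA that uncaps telomeres and kills cells; compound added 2 days after infection so exposure lasts 3 days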
Conditions: HCT116 + Ad-hTR-mut, MTT, 5 d; at 10 µM, stronger effect = higher value

| Compound | fold change |
| --- | --- |
| N#C/C(=C/c1ccncc1)C(N)=S | -1.8 (inactive) |
| O=C(Cc1cccs1)NC1CCCCCC1 | -2.19 (inactive) |
| Nc1ccc(S(=O)(=O)Nc2ccc(Cl)nn2)cc1 | 2.5 (active) |
| CC12C=CC(=O)C=C1CCC1C3CC(O)C(O)(C(=O)CO)C3(C)CC(O)C12F (stereo unspecified) | 1.13 (inactive) |
| CNS(=O)(=O)c1ccc(N)cc1 | 1.14 (inactive) |
| CN(c1ccccc1)c1nc(N)nc(CSc2nnc(-c3ccc(F)cc3)n2C)n1 | 1.9 (inactive) |
| c1ccc2c(c1)c1ccccc1c1nc3c4ccccc4c4ccccc4c3nc21 | 4.67 (active) |
| CCOC(=O)CO/N=C(\C(=O)O)c1ccn[nH]1 | inactive |
| CSc1nc2ccccc2n1Cc1ccccc1Cl | 1.29 (inactive) |
| CCNCCNc1ccc([N+](=O)[O-])cc1Cl | 1.86 (inactive) |
| CCc1sc(/C=C(/C#N)C(=O)OC(C)C)cc1Br | -3.71 (inactive) |
| Nc1nc(SCCCOc2ccccc2)n[nH]1 | 1.24 (inactive) |
| Oc1c(Cl)cc(Cl)cc1C=Nc1ccc(Cl)cc1Cl | inactive |
| CCOC(=O)/C(C#N)=C\c1cccn1C | -3.87 (inactive) |
| COc1cc2c(Cc3c4c5c(cc(OC)c(OC)c5c5c(OC)c(OC)ccc35)CCN4C)c3c4c(cc(OC)c(OC)c4c2cc1OC)CCN3C | -1.39 (inactive) |
| Nc1ncnc2c1ncn2[C@H]1C[C@H](O)[C@@H](COP(=O)(O)O)O1 | -1.8 (inactive) |
| CC(C)(C)c1ccc(-c2nn(CN3CCC(c4ccccc4)C3)c(=S)n2-c2ccccc2)cc1 (stereo unspecified) | -1.84 (inactive) |
| O=C(O)CNC(=O)c1cccs1 | 1.14 (inactive) |
| N#CC1=C(N)C(C#N)=c2s/c(=C/c3cccc(F)c3)c(=O)n2C1c1cccc(F)c1 (stereo unspecified) | 3.89 (active) |
| NC(=O)CSc1nnc(SCC(N)=O)s1 | -3.2 (inactive) |
| O=c1[nH]cnc2nn(-c3ccccc3)nc12 | inactive |
| OC[C@@H]1O[C@H](O[C@H]2O[C@H](CO[C@H]3O[C@H](CO)[C@H](O)[C@H](O)[C@H]3O)[C@@H](O)[C@H](O)[C@H]2O)[C@H](O)[C@H]1O | 2.81 (active) |
| COc1ccc(C(=CCl)c2ccc(OC)c(Br)c2)cc1Br | -2.67 (inactive) |
| Cn1cc(Cl)c(C(=O)N2CCc3ccccc3C2)n1 | -2.46 (inactive) |
| O=C(O)CSc1nc(SCc2ccccc2)nc2ccccc12 | 1.5 (inactive) |
| CC(Sc1ccccc1)C(=O)N[C@@H]1C[C@H]2CC[C@@H]1C2 (stereo partly specified) | -1.09 (inactive) |

| Compound | fold change |
| --- | --- |
| CN1CC=C2[C@H](C1)[C@@H](c1ccccc1F)C(C#N)=C(N)C2(C#N)C#N | 1.08 (inactive) |
| CC1(C)[C@H]2CCC1(CS(=O)(=O)N(C1CCCCC1)C1CCCCC1)C(O)C2 (stereo partly specified) | -1.17 (inactive) |
| CC[C@H](/C=C/[C@@H](C)[C@H]1CC[C@H]2[C@@H]3CC=C4C[C@@H](O)CC[C@]4(C)[C@H]3CC[C@]12C)C(C)C | -1.34 (inactive) |
| COc1cc(C2C(C#N)=C(N)Nc3oc(C)nc32)cc(OC)c1OC (stereo unspecified) | 2.2 (inactive) |
| O=C(Nc1nc2c(s1)CCCC2)C1CC(=O)N(c2ccc(F)cc2)C1 (stereo unspecified) | -2.42 (inactive) |
| COC(=O)CNC(=O)c1ccn[nH]1 | -1.28 (inactive) |
| OCc1ccccc1O[C@@H]1O[C@H](CO)[C@@H](O)[C@H](O)[C@H]1O | 1.37 (inactive) |
| O=C1Nc2ccccc2C1=Nc1cccc(Cl)c1 | inactive |
| N#CC1=C(N)OC2=C(C(=O)CCC2)C12C(=O)Nc1ccccc12 (stereo unspecified) | 2.26 (inactive) |
| O=C1Nc2ccccc2C1=Nc1ccc(SC(F)F)cc1 | active |
| Clc1ccc(CSc2nnc(-c3ccccc3Cl)o2)c(Cl)c1 | 3.91 (active) |
| O=S(=O)(Nc1ccc(Br)cc1)c1ccccc1 | 2.66 (active) |
| Oc1c(Br)cc(Br)cc1C=Nc1ccc(F)cc1 | inactive |
| CC12CCC(=O)C=C1CCC1C2CCC2(C)C1CC[C@@]21OCOC12COCO2 (stereo partly specified) | 3.17 (active) |
| CN(C)c1ccc(N2CC(=O)SC2=NC#N)cc1 | -2.16 (inactive) |
| COCCCNS(=O)(=O)c1cc(Cl)ccc1Cl | -1.38 (inactive) |
| CCOC(=O)C1CCN(C(=O)CC(C)C)CC1 | -1.61 (inactive) |
| CN1CCN(c2nc3ccccc3nc2N2CCN(C)CC2)CC1 | 2.65 (active) |
| O=S(=O)(NCC1CCCO1)c1ccccc1 (stereo unspecified) | -1.72 (inactive) |
| O=C(COc1ccc(Br)cc1)NCC1CCCO1 (stereo unspecified) | -1.54 (inactive) |
| Clc1cccc(Cl)c1-c1noc(CSc2nc3ccccc3s2)n1 | -1.38 (inactive) |
| OCCOc1c(Cl)cc(Cl)c2cccnc12 | -1.42 (inactive) |
| CN(Cc1cc(Br)cc(Br)c1N)C1CCCCC1 | -1.39 (inactive) |
| Oc1ccc(Br)cc1C=Nc1cc(Cl)ccc1Cl | inactive |
| CNC(=S)Nc1ccccc1 | -1.89 (inactive) |
| O=C(O)CCC(=O)Nc1nccs1 | -1.01 (inactive) |

| Compound | fold change |
| --- | --- |
| CC(C)NC(=O)C(=O)NC1CC(C)(C)NC(C)(C)C1 | -2.38 (inactive) |
| NC(=S)NCCC[C@H](N)C(=O)O | 1.05 (inactive) |
| CCOC(=O)C1CCN(C(=O)C(=O)N2CCC(C(=O)OCC)CC2)CC1 | -1.3 (inactive) |
| Cn1cc([N+](=O)[O-])c(C(=O)n2cccn2)n1 | -1.36 (inactive) |
| O=[N+]([O-])c1ccc(O)c(N=Cc2cc(Br)cc(Br)c2O)c1 | active |
| CCN(C(=O)Cc1cccs1)C1CCCCC1 | -1.09 (inactive) |
| O=S(=O)(O)c1ccc(-c2nnc(-c3ccccn3)nc2-c2ccc(S(=O)(=O)O)o2)o1 | -1.16 (inactive) |
| O=C1c2cccc(Cl)c2C(=O)c2cccc(Cl)c21 | -1.08 (inactive) |
| COC(=O)CCC(C)C1CCC2C3C(C[C@H](O)C12C)C1(C)CC[C@@H](O)CC1C[C@H]3O (stereo partly specified) | 4.26 (active) |
| O=C1CN(C(=O)Cn2c(=O)oc3ccccc32)c2ccccc2N1 | -1.03 (inactive) |
| N#CCN(CC#N)C(=O)c1cccs1 | 4.34 (active) |
| N#Cc1c(N)nc2c(c1-c1cccc(Br)c1)CCCC2 | 2.68 (active) |
| CC(C)(C)c1cc(Cl)cc(Cc2cc(C(C)(C)C)c(O)c(C(C)(C)C)c2)c1O | -1.42 (inactive) |
| Cn1c(-c2ccc(Cl)cc2Cl)n[nH]c1=S | 2.57 (active) |
| c1ccc2cc(NCSCc3nc4ccccc4c4ccccc34)ccc2c1 | -1.54 (inactive) |
| O=c1cc(-c2cccc(O)c2)oc2cc(O)ccc12 | -1.53 (inactive) |
| Nc1nnc(SCc2cccc(CSc3nnc(N)s3)n2)s1 | 1.27 (inactive) |
| NNC(=O)C(=O)Nc1nccs1 | -2.19 (inactive) |
| CC1CCCN(S(=O)(=O)c2ccc(Br)cc2)C1 (stereo unspecified) | 1.44 (inactive) |
| COC(=O)c1ccc(=O)oc1 | -1.06 (inactive) |
| O=[N+]([O-])c1ccc(S(=O)(=O)n2cnc3ccccc32)cc1 | 3.41 (active) |
| Oc1ccc(Br)cc1C=Nc1ccc(I)cc1 | active |
| Cc1ccc(-c2nn(CN3CCC(c4ccccc4)C3)c(=S)n2-c2ccccc2)cc1 (stereo unspecified) | -1.2 (inactive) |
| CC1(C)Nc2ccccc2-c2c1ssc2=S | 4.78 (active) |
| Oc1c(Br)cc(Br)cc1C=Nc1ccc(Cl)c(Cl)c1 | inactive |
| CS(=O)(=O)N1CCc2ccccc2C1 | -1.26 (inactive) |

| Compound | fold change |
| --- | --- |
| COc1ccc(OC)c(/C=C/c2[nH]c(=O)[nH]c(=O)c2[N+](=O)[O-])c1 | 1.29 (inactive) |
| O=C(O)CCc1cn(CCC(=O)O)cn1 | 3 (active) |
| O=[N+]([O-])c1ccc(N=Cc2cc(Br)cc([N+](=O)[O-])c2O)cc1 | inactive |
| C=CCn1c(-c2ccc(OC)cc2)n[nH]c1=S | -2.14 (inactive) |
| CCC1CCCCN1S(=O)(=O)c1ccc(Cl)cc1 (stereo unspecified) | -1.26 (inactive) |
| CCOC(=O)CC[C@@H](C)[C@H]1CC[C@H]2[C@@H]3[C@H](O)C[C@@H]4C[C@H](O)CC[C@]4(C)[C@H]3C[C@H](O)[C@]12C | -1.19 (inactive) |
| COc1ccc(CC2=CN(C)CC3=C2OC(N)=C(C#N)C3c2ccc(OC)c(OC)c2)cc1OC (stereo unspecified) | -1.28 (inactive) |
| c1ccc(CCn2c(-c3ccccc3)csc2=Nc2ccccc2)cc1 | -2.95 (inactive) |
| O=[N+]([O-])c1cccc(S(=O)(=O)Nc2ccc(I)cc2)c1 | 1.39 (inactive) |
| O=C(C[n+]1ccccc1)c1ccc(Br)cc1 | -1.26 (inactive) |
| COc1ccc(S(=O)(=O)N2CCN(CCO)CC2)cc1 | -1.24 (inactive) |
| Cn1c(=S)n(CCSc2nc3ccccc3n2C2CCCCC2)c2ccccc21 | -2.22 (inactive) |
| N#Cc1c(C(F)(F)F)cc(-c2ccccc2)[nH]c1=S | -1.58 (inactive) |
| Fc1ccc(-c2csc(N3CCN(CCCN4c5ccccc5Sc5ccc(C(F)(F)F)cc54)CC3)n2)cc1 | 1.16 (inactive) |
| CCCCOC1CC[C@@]2(C)C(=CC[C@H]3[C@@H]4CC[C@H]([C@H](C)CCCC(C)C)[C@@]4(C)CC[C@@H]32)C1 (stereo partly specified) | -1.1 (inactive) |
| Cn1c(-c2ccccc2)c(NC(=O)c2ccccc2Cl)c(=O)n1C | -1.22 (inactive) |
| OC(c1nc2ccccc2[nH]1)C(O)c1nc2ccccc2[nH]1 (stereo unspecified) | 3.31 (active) |
| O=[N+]([O-])c1ccc(N2CCOCC2)c(S(=O)(=O)N2CCOCC2)c1 | -1.09 (inactive) |
| O=S1(=O)N=C(N2CCCc3ccccc32)c2ccccc21 | 1.46 (inactive) |
| N#CC1=C(N)n2c(s/c(=C/c3ccc(Cl)cc3Cl)c2=O)=C(C#N)C1c1ccc(Cl)cc1Cl (stereo unspecified) | 1.33 (inactive) |
| N=C(N)SCc1csc(N)n1 | 1.98 (inactive) |
| CCCCCCC1(C)OCO/C1=C\C[N+](C)(C)C (stereo unspecified) | -1.62 (inactive) |
| O=c1c(C=NCc2cccs2)c(C(F)(F)F)[nH]n1-c1nc2ccccc2s1 | inactive |
